Reference: PubChem BioAssay
Records with an inconclusive call do not appear. The source made the active and inactive calls.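 How the source made its calls, unless noted: active means normalized viability below 100% at a tested concentration; inactive means the rest.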

Assays:
[1] = ovarian cancer cell viability with rucaparib, profiling panel, oncology-focused library, rucaparib conditional (AID 1508598); conditions: patient-derived ovarian cancer cells, CellTiter-Glo viability, 144 h, stronger effect = lower value
[2] = growth inhibition of DIPG glioma cells, dose response, cell-based, SU-DIPG-XVII, MIPE5.0, CellTiter-Glo, qHTS (AID 1347060; cut-off not given, nearly all actives have AC50 up to about 26 µM;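 further: cells exposed to compound for 48 hours before viability readout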); conditions: SU-DIPG-XVII viability, CellTiter-Glo ATP luminescence
[3] = growth inhibition of DIPG glioma cells, dose response, cell-based, JHH-DIPG-1, MIPE4.0, CellTiter-Glo, qHTS (AID 1347062; cut-off not given, nearly all actives have AC50 up to about 27 µM;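 further: cells exposed to compound for two days before readout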); conditions: JHH-DIPG-1 viability, CellTiter-Glo ATP luminescence
[4] = growth inhibition of DIPG glioma cells, dose response, cell-based, SU-DIPG-IV, MIPE4.0, CellTiter-Glo, qHTS (AID 1347063; cut-off not given, nearly all actives have AC50 up to about 30 µM;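 further: compound exposure lasted 48 hours before the viability readout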); conditions: SU-DIPG-IV viability, CellTiter-Glo ATP luminescence
[5] = growth inhibition of DIPG glioma cells, dose response, cell-based, SU-DIPG-XIII, MIPE5.0, CellTiter-Glo, qHTS (AID 1347064; cut-off not given, nearly all actives have AC50 up to about 23 µM;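 further: cells exposed to compound for 48 hours before the viability read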); conditions: SU-DIPG-XIII viability, CellTiter-Glo ATP luminescence
[6] = viability loss in pontine glioma line – cell-based, SU-DIPG-XXV, MIPE5.0, CellTiter-Glo, qHTS, dose response (AID 1347065; cut-off not given, nearly all actives have AC50 up to about 26 µM;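 further: cells exposed to compound for 48 hours before ATP readout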); conditions: CellTiter-Glo ATP luminescence
[7] = JHH-DIPG-1 glioma cell viability, MIPE5.0 library, CellTiter-Glo luminescence, qHTS (AID 1347067; cut-off not given, nearly all actives have AC50 up to about 26 µM;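 further: cells exposed to compound for 48 hours before readout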); conditions: JHH-DIPG-1 glioma viability, CellTiter-Glo ATP luminescence
[8] = SU-DIPG-XXV glioma cell viability, MIPE5.0 library, qHTS (AID 1347068; cut-off not given, nearly all actives have IC50 up to about 30 µM;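 further: cells exposed to compound for 48 hours before viability readout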)
[9] = sensitizers of A549 cells to miR-34 induction, primary screen, imaging, A549 dox-inducible miR-34, nuclei and caspase counts (AID 1347080;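 active means compounds whose cell count with miR-34 switched on is under 0.7 times the count with it off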); conditions: A549 miR-34 inducible, Hoechst nuclei count, 48 h
[10] = survival rescue of mitochondrial mutant cells in low glucose, primary screen, MELAS cybrids, Rieske KO mouse fibroblasts, CellTiter-Glo (AID 1508586;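 active means mean z-score across replicates of 1.96 or higher in either the MELAS or the Rieske mutant cell line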;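 further: z relative to plate mean and SD of compound and empty wells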)
[11] = SU-DIPG-VI glioma cell viability, MIPE4.0 library, CellTiter-Glo luminescence, qHTS (AID 1347066; cut-off not given, nearly all actives have AC50 up to about 30 µM;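 further: cells exposed to compound for 48 hours before readout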); conditions: CellTiter-Glo ATP luminescence
[12] = modifiers of HSF1 nuclear foci, imaging, Selleck Cancer Library (AID 1347162; in the data active means plate-normalised HSF1 focus index below about 0.46); conditions: human cells, at 10 µM; SSMD: measured here: HSF1 foci SSMD mean; cell count: measured here: cell number; plate-normalised HSF1 focus index: stronger effect = lower value
[13] = at 0.0195 µM, OCI-P5x cells, with rucaparib 20 µM, 100% = cells with rucaparib alone
[14] = at 0.0195 µM, OCI-P5x cells, without rucaparib
[15] = at 0.0781 µM, OCI-C5x cells, with rucaparib 10 µM, 100% = cells with rucaparib alone
[16] = at 0.0781 µM, OCI-C5x cells, without rucaparib
[17] = at 0.0781 µM, OCI-P5x cells, with rucaparib 20 µM, 100% = cells with rucaparib alone
[18] = at 0.0781 µM, OCI-P5x cells, without rucaparib
[19] = at 0.313 µM, OCI-C5x cells, with rucaparib 10 µM, 100% = cells with rucaparib alone
[20] = at 0.313 µM, OCI-C5x cells, without rucaparib
[21] = at 0.313 µM, OCI-P5x cells, with rucaparib 20 µM, 100% = cells with rucaparib alone
[22] = at 0.313 µM, OCI-P5x cells, without rucaparib
[23] = at 1.25 µM, OCI-C5x cells, with rucaparib 10 µM, 100% = cells with rucaparib alone
[24] = at 1.25 µM, OCI-C5x cells, without rucaparib
[25] = at 1.25 µM, OCI-P5x cells, with rucaparib 20 µM, 100% = cells with rucaparib alone
[26] = at 1.25 µM, OCI-P5x cells, without rucaparib
[27] = at 5 µM, OCI-C5x cells, with rucaparib 10 µM, 100% = cells with rucaparib alone
[28] = at 5 µM, OCI-C5x cells, without rucaparib
[29] = at 5 µM, OCI-P5x cells, with rucaparib 20 µM, 100% = cells with rucaparib alone
[30] = at 5 µM, OCI-P5x cells, without rucaparib
[31] = stronger effect = lower value, cell number ratio, induced over uninduced
[32] = measured here: relative caspase fold change +Dox/-Dox
[33] = measured here: total cells with miR-34 induction, stronger effect = lower value
[34] = measured here: total cells without miR-34 induction
[35] = MELAS cybrid survival, CellTiter-Glo 48 h, stronger effect = higher value
[36] = Rieske KO mouse fibroblast survival, CellTiter-Glo 72 h

CN(c1ncccc1CNc1nc(Nc2ccc3c(c2)CC(=O)N3)ncc1C(F)(F)F)S(C)(=O)=O
inactive: viability [1, 13] 106% | viability [1, 14] 106% | viability [1, 15] 111% | viability [1, 16] 122% | viability [1, 18] 101% | viability [1, 19] 110% | viability [1, 20] 119% | viability [1, 23] 110% | viability [1, 24] 110%
active: viability [1, 17] 92.3% | viability [1, 21] 90.8% | viability [1, 22] 93.6% | viability [1, 25] 76.7% | viability [1, 26] 73.3% | viability [1, 27] 13% | viability [1, 28] 19.1% | viability [1, 29] 33.5% | viability [1, 30] 24.3%

CNC(=O)c1nn(C)c2c1C(C)(C)Cc1cnc(Nc3ccc(N4CCN(C)CC4)cc3)nc1-2
active: AC50 [2] 5.9 µM | AC50 [3] 2.35 µM | AC50 [4] 14.8 µM | AC50 [5] 6.61 µM | AC50 [6] 2.35 µM | AC50 [7] 8.33 µM | IC50 [8] 9.34 µM | z-score [10, 35] 4.48
1220: cell count [9, 33]
1090: cell count [9, 34]
-3.65: z-score [10, 36]
inactive: fold change [9, 31] 1.12
0.794: fold change [9, 32]

CC(C)c1ccccc1Cc1cc(C(=O)Nc2ccc(S(=O)(=O)c3ccccc3C(C)(C)C)cc2)c(O)c(O)c1O
inactive: fold change [9, 31] 0.928 | plate-normalised HSF1 focus index [12] 0.912 | viability ([1]; at 0.000305 µM, OCI-C5x cells, with rucaparib 10 µM, 100% = cells with rucaparib alone) 105% | viability ([1]; at 0.000305 µM, OCI-C5x cells, without rucaparib) 115% | viability ([1]; at 0.000305 µM, OCI-P5x cells, with rucaparib 20 µM, 100% = cells with rucaparib alone) 124% | viability ([1]; at 0.000305 µM, OCI-P5x cells, without rucaparib) 124% | viability ([1]; at 0.00122 µM, OCI-C5x cells, with rucaparib 10 µM, 100% = cells with rucaparib alone) 103% | viability ([1]; at 0.00122 µM, OCI-C5x cells, without rucaparib) 119% | viability ([1]; at 0.00122 µM, OCI-P5x cells, with rucaparib 20 µM, 100% = cells with rucaparib alone) 117% | viability ([1]; at 0.00122 µM, OCI-P5x cells, without rucaparib) 116% | viability ([1]; at 0.00488 µM, OCI-C5x cells, with rucaparib 10 µM, 100% = cells with rucaparib alone) 113% | viability ([1]; at 0.00488 µM, OCI-C5x cells, without rucaparib) 116% | viability ([1]; at 0.00488 µM, OCI-P5x cells, with rucaparib 20 µM, 100% = cells with rucaparib alone) 117% | viability ([1]; at 0.00488 µM, OCI-P5x cells, without rucaparib) 121% | viability ([1]; at 0.0195 µM, OCI-C5x cells, with rucaparib 10 µM, 100% = cells with rucaparib alone) 110% | viability ([1]; at 0.0195 µM, OCI-C5x cells, without rucaparib) 109% | viability [1, 13] 118% | viability [1, 14] 114% | viability [1, 15] 110% | viability [1, 16] 111% | viability [1, 17] 119% | viability [1, 18] 114% | viability [1, 19] 101% | viability [1, 20] 112% | viability [1, 21] 112% | viability [1, 22] 110% | viability [1, 23] 106% | viability [1, 24] 118%
active: AC50 [2] 23.5 µM | AC50 [3] 23.5 µM | AC50 [4] 23.5 µM | AC50 [5] 20.9 µM | AC50 [6] 23.5 µM | AC50 [11] 9.35 µM | z-score [10, 35] 2.95 | viability [1, 25] 98.8% | viability [1, 26] 97.4% | viability [1, 27] 21.8% | viability [1, 28] 90.4% | viability [1, 29] 10.9% | viability [1, 30] 21.5%
-1.79: SSMD [12]
-0.101: z-score [10, 36]
7240: cell count [12]
0.84: fold change [9, 32]
2260: cell count [9, 34]
2090: cell count [9, 33]
